PglD DTNB: inhibitors of Campylobacter jejuni PglD acetyltransferase. 360,000 compounds, 0.098% hits. AID 602405. inhibition, % at 12.5 µM. purified PglD enzyme, DTNB colorimetric CoA detection; in the data active = inhibition above about 16%, passing the limit was not always enough; inconclusive = no clear call, values can overlap the other calls
NSD2 HMT inh: NSD2 (human) methyltransferase inhibition; O96028; NSD2 peptide methylation, AlphaScreen, 120 min; inhibition, % at 12.5 µM; 310,000 compounds, 0.54% hits; AID 743445; in the data active = inhibition above about 50%
ALR H2O2 inh: blocks human ALR sulfhydryl oxidase activity. P55789. purified ALR, DTT oxidation, H2O2 HRP-luminol luminescence. inhibition, % (test concentration not listed). 290,000 compounds, 3.8% hits;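 active = mean replicate inhibition above about 79%, with every replicate also reaching it, limit read from the data; inconclusive = only one of the two criteria met; inactive = mean below limit and not every replicate reaching it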
Target sequence (P55789 whole entry, looked up): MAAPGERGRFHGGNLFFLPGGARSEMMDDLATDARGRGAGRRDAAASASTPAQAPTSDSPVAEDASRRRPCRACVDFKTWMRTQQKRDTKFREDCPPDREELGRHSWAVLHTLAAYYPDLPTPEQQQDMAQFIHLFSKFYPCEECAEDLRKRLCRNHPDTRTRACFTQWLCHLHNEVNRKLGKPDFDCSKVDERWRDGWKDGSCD
Env fusion inh: HIV envelope-mediated fusion inhibition; HeLa-JRFL Env/CEM21 cell fusion, luciferase; inhibition, % at 12.3 µM; 360,000 compounds, 1.1% hits;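 active = mean replicate inhibition score of at least 50 and every replicate individually at or above 50; inconclusive = only one of the two criteria met; inactive = mean below 50 and not all replicates reaching 50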
CFTR F508del cor: CFTR F508del correction in bronchial cells; AID 720511; 350,000 compounds, 0.36% hits; CFBE cells, YFP halide quenching; stimulated with forskolin plus potentiator P3; % fluorescence drop versus neutral controls; activity (quench increase), % at 7.58 µM;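 active = mean added fluorescence quench of at least 8% versus neutral control, with both replicates also reaching 8%; inconclusive = only one of the mean or replicate conditions met; inactive = mean below 8% and not both replicates reaching 8%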;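 note: cells transiently co-express mutant CFTR-F508del with the halide-sensitive YFP; corrector assay measuring rescue of mutant channel to the surface after 24 h compound exposure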
Casp6 inh: inhibitors of human caspase-6 | AID 686996 | inhibition, % at 12.5 µM | P55212 | purified caspase-6, Z-VEID-R110 cleavage fluorescence | 350,000 compounds, 0.53% hits;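 active = mean inhibition across replicates at least about 35%, with every replicate also reaching that limit, limit read from the data; inconclusive = only one of the two criteria met; inactive = neither criterion met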
Target sequence (P55212 24-179 limits assumed): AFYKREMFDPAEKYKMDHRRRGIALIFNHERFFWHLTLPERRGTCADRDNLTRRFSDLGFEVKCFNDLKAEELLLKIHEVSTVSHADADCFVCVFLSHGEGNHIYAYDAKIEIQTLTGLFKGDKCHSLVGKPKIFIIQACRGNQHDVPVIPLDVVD
Target sequence (P55212 194-293 limits assumed): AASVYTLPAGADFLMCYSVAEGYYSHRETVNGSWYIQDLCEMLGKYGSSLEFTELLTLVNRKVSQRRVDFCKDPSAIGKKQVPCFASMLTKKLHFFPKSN
Hits are given with their value; – = inactive; ? = inconclusive; · = no result given; [ ] = dose if it differs, or a comment. Rows were chosen to be rich in hits. Some 4.1% of all compounds tested hit in one or more screens of this group.

SMILES	PglD DTNB	NSD2 HMT inh	ALR H2O2 inh	Env fusion inh	CFTR F508del cor	Casp6 inh
COCC(=O)N1[C@@H]2Cn3c(ccc(C4=CCCC4)c3=O)[C@H]1[C@@H](C(=O)OC)[C@@H]2CO	–	·	·	·	–	–
C[n+]1c2ccccc2nc2ccc(NCCO)cc21	–	101.2	–	57.1	–	82.5
CCN(CC)c1ccc(CN(C)CCc2ccc(OC)c(OC)c2)cc1	–	–	99	–	·	·
Cc1cc(/C=C2\C(=O)NC(=O)N(Cc3ccco3)C2=O)c(C)n1-c1ccc(O)cc1	–	–	–	–	–	69
O=C(Cc1cccnc1)N1CCCCN2[C@H](CO)[C@@H](c3ccc(/C=C/c4ccccc4)cc3)[C@H]2C1	–	·	·	·	–	–
O=C(C(=C1N(Cc2ccc(Cl)nc2)CCN1Cc1ccc(Cl)nc1)[N+](=O)[O-])C(Cl)Cl	–	–	–	–	–	36
C=C1[C@@H](C)[C@H]2[C@H](Cc3ccccc3)NC(=O)[C@]23OC(=O)/C=C/[C@H](O)CCC[C@@H](C)C/C=C/[C@H]3[C@@H]1O	–	·	·	68.9	–	–
COC(=O)[C@@H]1[C@@H](CO)[C@@H]2Cn3c(ccc(-c4ccc(F)cc4)c3=O)[C@H]1N2Cc1ccccc1	–	·	·	·	–	–
c1cc(-c2ccc(C3[C@H]4CNC[C@@H]3N4CC3CC3)cc2)ccn1 (some centres undefined)	·	·	·	·	–	–
C/C=C/c1ccc(C2[C@@H]3CN(C(=O)C4CCOCC4)C[C@H]2N3)cc1 (some centres undefined)	·	·	·	·	–	–
CCOP(=O)(OCC)C(O)c1ccc(N(C)C)cc1 (centres undefined)	·	–	86.3	–	–	–
O=C1NC(=O)C(=Cc2ccc(N3CCOCC3)cc2)C(=O)N1	–	–	–	–	–	–
O=C1NC(=O)N(Cc2ccc(F)cc2)C(=O)/C1=C/c1cccs1	·	–	?	–	–	·
O=C(Cc1ccccc1)N1CC2(C1)[C@H](c1ccccc1)[C@@H](CO)N2Cc1cccc(F)c1	·	·	·	·	?	–
COC(=O)[C@H]1[C@H](CO)[C@H]2Cn3c(ccc(-c4ccccc4)c3=O)[C@@H]1N2CCc1ccccc1	–	·	·	·	–	–
COC(=O)[C@H]1[C@H](CO)[C@H]2Cn3c(ccc(-c4ccccc4)c3=O)[C@@H]1N2S(=O)(=O)c1ccccc1C	–	·	·	·	–	–
CCC(C)(C)n1nnnc1C(c1cccs1)N1CC=C(c2ccc(F)cc2)CC1 (centres undefined)	–	–	–	96	·	–
O=C1NC(=S)N(c2ccc(Cl)cc2)C(=O)/C1=C/N1CCN(C(=O)c2ccco2)CC1	·	–	96.6	·	·	·
O=C1CNC[C@@H]2[C@@H](c3ccc(Br)cc3)[C@@H](CO)N12	·	·	·	·	–	–
N#Cc1cccc(-c2ccc([C@H]3[C@H]4CN(C(=O)Cc5cccnc5)CCCCN4[C@H]3CO)cc2)c1	–	·	·	·	–	–
COc1ccc(N2C(=O)/C(=C/c3ccc(C)o3)C(=O)NC2=S)cc1	–	–	·	–	–	40.0
Cc1cccc(C)c1-n1nnnc1C(c1cccc2ccccc12)N1CCC(n2c(=O)[nH]c3ccccc32)CC1 (centres undefined)	–	·	·	74.3	–	–
O=[N+]([O-])c1ccc(O)c([N+](=O)[O-])c1	–	·	–	·	–	–
O=C(O)[C@H]1[C@H](CO)[C@H]2Cn3c(ccc(-c4ccccc4)c3=O)[C@@H]1N2CC1CCCCC1	–	·	·	·	–	–
C=C1C(=O)O[C@@H]2C[C@@H](C)[C@@H]3C4OC4C(=O)[C@@]3(C)[C@@H](O)[C@H]12 (some centres undefined)	–	·	98	–	–	–
SMILES	PglD DTNB	NSD2 HMT inh	ALR H2O2 inh	Env fusion inh	CFTR F508del cor	Casp6 inh
O=C(O)C1Cc2ccccc2N2CCCC12 (centres undefined)	–	–	92	–	–	–
CCC1CO/C(=C(\C(Cl)=C(Cl)Cl)[N+](=O)[O-])N1Cc1ccc(Cl)nc1 (centres undefined)	–	–	–	–	–	–
COC(=O)[C@@H]1[C@@H](CO)[C@@H]2Cn3c(ccc(-c4ccccc4)c3=O)[C@H]1N2CC1CCOCC1	–	·	·	·	–	–
CN1/C(=C\C=Nc2ccccc2)C(C)(C)c2ccccc21	–	–	–	64.3	·	·
O=C(Cc1ccncc1)N1CCCCN2[C@H](C1)[C@@H](c1ccc(C#CC3(O)CCCC3)cc1)[C@@H]2CO	–	·	·	·	–	–
O=c1[nH]c2ccccc2n1C1CCN(C(CCc2ccccc2)c2nnnn2Cc2ccccc2)CC1 (centres undefined)	–	·	·	66.3	–	–
O=[N+]([O-])c1cc(O)c(O)c([N+](=O)[O-])c1	–	·	91.7	–	–	–
O=C(Cc1ccccn1)N1CCCCN2[C@@H](CO)[C@H](c3ccc(C#Cc4ccccc4)cc3)[C@@H]2C1	–	·	·	·	–	–
Cc1ccccc1-c1ccc([C@@H]2[C@H]3CN(C(=O)Cc4ccccn4)CCCCN3[C@H]2CO)cc1	–	·	·	·	–	–
CCCCn1c(O)c(/C=N/NC(=O)c2ccncc2)c(=O)[nH]c1=S	–	–	98.8	–	–	–
Cc1cccc(N/N=C/c2c(O)[nH]c(=S)[nH]c2=O)c1	–	·	100.2	–	–	–
Cn1cccc1/C=C1\C(=O)NC(=O)N(Cc2ccco2)C1=O	–	–	·	–	·	·
Cc1cc(/C=C2\C(=O)NC(=O)N(Cc3ccco3)C2=O)c(C)n1-c1ccc(C(=O)O)cc1	–	·	–	–	–	71
O=C1NC(=O)C(=Cc2ccc(Sc3ccccc3)o2)C(=O)N1	–	–	–	–	–	–
CC1CC(C)(O)CC(C(O)CC2CC(=O)NC(=O)C2)C1=O (centres undefined)	·	–	·	98	–	–
COP(=O)(OC)C(Nc1ccccc1)c1ccccc1 (centres undefined)	–	–	96	–	–	–
COc1ccc(OC)c(N2C(=O)/C(=C/c3ccco3)C(=O)NC2=S)c1	·	·	–	·	·	·
Cc1ccc(N2C(=O)NC(=O)/C(=C\C=C\c3ccco3)C2=O)cc1C	–	65.1	96.4	·	–	37.6
Cc1ccc(N2C(=O)NC(=O)C(CCc3ccccn3)(Cc3ccc(F)cc3)C2=O)cc1 (centres undefined)	·	–	–	58	–	–
CN1CCN(c2ccccc2N)CC1	–	–	–	–	·	·
O=C1NC(=O)N(Cc2ccccc2)C(=O)/C1=C\C=C\c1ccco1	–	–	–	–	·	60.1
CCC1CN2CCc3cc(OC)c(OC)cc3C2CC1CC1NCCc2c1[nH]c1ccc(O)cc21 (centres undefined)	·	–	·	73	–	–
C[C@H]1CN([C@@H](C)CO)C(=O)c2c(c3ccccc3n2C)-c2ccccc2CO[C@H]1CN(C)C(=O)Oc1ccccc1	·	·	·	·	–	–
CNc1ccc2nc3ccccc3[n+](C)c2c1	–	81.3	·	–	–	95.0
COc1ccc(NC(c2ccccc2)P(=O)(Oc2ccccc2)Oc2ccccc2)cc1 (centres undefined)	·	–	–	–	–	·
COC(=O)c1ccccc1OP1(=O)COc2ccccc2OC1	–	–	99	–	·	·

Screening results (PubChem BioAssay)
